Structures are written as SMILES.

For this assay, the target named is Fibroblast growth factor 2 (Homo sapiens) (UniProt P09038). Nature of the assay: FGF2 binders on small-molecule microarrays, primary screen, biochemical, small-molecule microarray, 635/667 nm fluorescence (AID 1133). The settings on record: small-molecule microarray binding, FGF2, fluorescence 635/667; higher = more signal.
Chain of Fibroblast growth factor 2 (Homo sapiens) (P09038 whole entry, looked up): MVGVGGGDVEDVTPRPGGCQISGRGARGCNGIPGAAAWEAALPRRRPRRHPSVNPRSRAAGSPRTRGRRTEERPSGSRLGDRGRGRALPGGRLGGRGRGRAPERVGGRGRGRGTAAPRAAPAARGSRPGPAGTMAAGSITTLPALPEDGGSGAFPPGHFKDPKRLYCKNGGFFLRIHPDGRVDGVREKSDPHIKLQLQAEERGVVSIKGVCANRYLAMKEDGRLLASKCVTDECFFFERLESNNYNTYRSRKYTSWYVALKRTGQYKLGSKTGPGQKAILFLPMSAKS
In turn, `C=CC[C@]1(C(=O)O)N=C(c2ccc(OCCCO)cc2)O[C@H]1c1ccccc1CN=[N+]=[N-]` yielded a composite z-score of -0.39.

Take `C[N+](C)(C)CCCCNC(=O)[C@H]1C[C@H]2C(=O)N3CCC[C@H]3C(=O)N2[C@H]1c1ccc(O)cc1`: the composite z-score worked out at 1.81.

In turn, `[N-]=[N+]=NCc1ccccc1[C@@H]1OC(c2ccc(OCCCO)cc2)=N[C@]1(Cc1ccccc1)C(=O)O` came in with a composite z-score of 0.0221.

As to `CN(C)CCCN1C(=O)[C@@]2(c3ccc([N+](=O)[O-])cc3)CC(=O)N(C3CCCCC3)[C@@H]2c2ccc(CO)cc21`, the composite z-score turned out to be 0.836.

The molecule `CCOC1=C2C(c3ccc(C)cc3)N(S(=O)(=O)c3ccc(C)cc3)CC2n2c(=O)n(-c3ccccc3)c(=O)n2C1` (stereo unspecified) gave a composite z-score of 0.747.

Take `O=C1c2ccccc2[C@](Cc2ccccc2I)(C(=O)O)[C@H](c2ccc(CO)cc2)N1Cc1ccccc1C(F)(F)F`: the composite z-score is -0.238.

Consider `CCCCCCCCCCC(O)C1C=CC2C(=O)N(c3ccccc3)C(=O)C2N1Nc1ccc([N+](=O)[O-])cc1` (stereo unspecified), for which the composite z-score worked out at 0.378.

With `CCOC(=O)C1=CC[C@@H](c2cccc(Cl)c2)N(S(=O)(=O)c2ccc(C)cc2)[C@H]1c1ccc(C#N)cc1`, the composite z-score came to 0.56.

`CCCCCCC#C[Si](O[C@H](c1ccccc1)c1cn([C@H](C)c2ccccc2)nn1)(C(C)C)C(C)C` came in with a composite z-score of 0.555.

Consider `O=C(NCC(F)(F)F)[C@@H]1c2ccccc2C(=O)N(Cc2ccccc2)[C@H]1c1ccc(CO)cc1`, for which the composite z-score was -1.34.

As to `O=C1OCC=C[C@H]2OC34C=CCN(c5ccc(Cl)cc5)C(=O)[C@H]3N(CCCO)C(=O)[C@@H]4[C@@H]12` (stereo partly specified), the composite z-score is -0.708.

With `CCOC(=O)N1C(c2ccc(OCCCO)cc2)=NC(C(=O)OC)N1C(=O)OCC` (stereo unspecified), the composite z-score was found to be 0.955.

`Cc1ccc(S[C@]2(C(=O)NCC(F)(F)F)CC(=O)N(C3Cc4ccccc4C3)[C@@H]2c2ccc(CO)cc2I)cc1` showed a composite z-score of -1.01.

The molecule `[N-]=[N+]=Nc1ccccc1C[C@]1(C(=O)N2CCCCC2)N=C(c2ccc(OCCCO)cc2)O[C@H]1c1ccccc1N=[N+]=[N-]` came in with a composite z-score of 0.806.

In the case of `C=CCNC(=O)[C@H]1[C@@H]2C(=O)O[C@@H](c3ccccc3)[C@@H](c3ccccc3)N2[C@@H](c2ccc(O)cc2)[C@]12C(=O)Nc1ccc(C#Cc3ccc(OC)cc3)cc12`, the composite z-score stood at 1.13.

`[N-]=[N+]=NCc1ccccc1C[C@]1(C(=O)NCc2ccccc2)COC(c2ccc(OCCCO)cc2)=N1` gave a composite z-score of 0.661.

As to `O=C1OCC=C[C@H]2OC34C=CCN(CCN5CCOCC5)C(=O)[C@H]3N(CCCCCCO)C(=O)[C@@H]4[C@@H]12` (stereo partly specified), the composite z-score was -0.131.

For `[N-]=[N+]=Nc1ccccc1[C@H]1OC(c2ccc(OCCCO)cc2)=N[C@@]1(CCS(=O)(=O)c1ccccc1)C(=O)N1CCOCC1`, the composite z-score came out at 1.73.

`COC(=O)[C@@]1(Cc2ccccc2)[C@H]2c3cc(C(=O)N(C)C)n(Cc4cc(F)c(F)c(F)c4)c3C[C@H]2CN1C(=O)c1ccccc1` returned a composite z-score of -0.311.

Consider `O=C1O[C@H](c2ccccc2)[C@H](c2ccccc2)N2[C@H]1[C@@H](C(=O)N1CCCCCCC1)[C@]1(C(=O)Nc3ccc(C#CC4=CCCCC4)cc31)[C@H]2c1ccc(O)cc1`, for which the composite z-score turned out to be 1.22.

With `[N-]=[N+]=NCc1ccccc1C[C@]1(C(N)=O)N=C(c2ccc(OCCCO)cc2)O[C@H]1c1ccccc1N=[N+]=[N-]`, the composite z-score was -0.386.

Take `C=CCOC(=O)[C@H]1[C@@H]2C(=O)O[C@@H](c3ccccc3)[C@@H](c3ccccc3)N2[C@@H](c2ccc(OCCOC(=O)[C@H]3C[C@H]4C(=O)N[C@@H](CCCC[N+](C)(C)C)C(=O)N4[C@H]3c3ccc(O)cc3)cc2)[C@]12C(=O)Nc1ccccc12`: the composite z-score was determined as 0.703.

With `CC(C)NC(=O)[C@@]1(c2ccc([N+](=O)[O-])cc2)CC(=O)N(C(C)C)[C@@H]1c1ccc(CO)cc1`, the composite z-score was -1.23.

Take `COc1ccc([Si](C)(C)[C@@H]2[C@@H](CCn3cc([C@H](O)c4ccccc4)nn3)O[C@]3(C(=O)N(C)c4ccccc43)[C@H]2C)cc1`: the composite z-score was 0.283.

In turn, `COCCOC(=O)N1C(=O)[C@@]2(c3cc(C#CC4=CCCCC4)ccc31)[C@H](C(=O)N1CCN(c3ncccn3)CC1)[C@H]1C(=O)O[C@H](c3ccccc3)[C@H](c3ccccc3)N1[C@@H]2c1ccc(OCCO)cc1` returned a composite z-score of 1.59.

In turn, `C=CCOC(=O)[C@@H]1[C@H]2C(=O)O[C@H](c3ccccc3)[C@H](c3ccccc3)N2[C@H](c2ccc(OCCOC(=O)[C@H]3C[C@H]4C(=O)N[C@@H](CC(C)C)C(=O)N4[C@H]3c3cccc(OCCO)c3)cc2)[C@@]12C(=O)Nc1ccc(I)cc12` registered a composite z-score of 1.63.

For `CC(C)N1C(=O)c2ccccc2[C@](C)(C(=O)NCCCN(C)C)[C@@H]1c1ccc(CO)cc1`, the composite z-score was -0.224.

`CC(=O)NCCCC[C@@H]1NC(=O)[C@@H]2C[C@H](C(=O)NCCCCCC[N+](C)(C)C)[C@H](c3cccc(OCCO)c3)N2C1=O` displayed a composite z-score of 1.69.

The molecule `CCCCN1CC=CC23O[C@@H]4C=CCCOC(=O)C4[C@H]2C(=O)N(CCCO)[C@@H]3C1=O` (stereo partly specified) had a composite z-score of -0.469.

Consider `C=CCC(OC(C)=O)[C@@H]1[C@@H](N(Cc2cc3ccccc3o2)C(=O)c2cccc3ccccc23)c2cc(OCCCO)ccc2N1C(=O)Cc1ccc(OC)cc1` (stereo partly specified), for which the composite z-score was determined as 0.78.

As to `C=CCN1C(=O)[C@]2(COC(c3ccc(OCCCO)cc3)=N2)Cc2ccccc21`, the composite z-score amounted to 1.08.

`C=C[C@H](C)[C@H](OC(=O)Nc1ccc(OC)cc1)c1ccc(O)c2ccccc12`: the composite z-score was 0.39.

`COc1ccccc1CN1C(=O)c2ccccc2[C@](Cc2ccccc2I)(C(=O)NC2CC2)[C@@H]1c1ccc(CO)cc1` displayed a composite z-score of 1.55.

`C=CC[C@@]1(C(N)=O)N=C(c2ccc(OCCCO)cc2)O[C@@H]1c1ccccc1N=[N+]=[N-]` came in with a composite z-score of 1.14.

As to `CCN(CC)c1ccc(N2CC=CC34O[C@@H]5C=CCOC(=O)[C@@H]5[C@H]3C(=O)N(CCCCCO)[C@@H]4C2=O)cc1` (stereo partly specified), the composite z-score is -0.551.

Take `COCCOC(=O)N1C(=O)[C@@]2(c3cc(C#CCC(C(=O)OC)C(=O)OC)ccc31)[C@H](c1ccc(OCCO)cc1)N1[C@H](c3ccccc3)[C@H](c3ccccc3)OC(=O)[C@H]1[C@@H]2C(=O)NC[C@H](O)c1ccccc1`: the composite z-score turned out to be 1.7.

The values above are taken from PubChem BioAssay.
